This is an account of results in PubChem BioAssay (NCATS).

Inconclusive results are not listed. Calls of active or inactive are those of the source. Calls come from the whole dose curve; as a rule, active = well fitted inhibition curve with a large enough effect; inconclusive = small, poorly fitted or top-dose-only effect; inactive = flat fitted curve, though single readings scatter.

The subject of the assay is HEK293. Put plainly: Cytotoxic Profiling of Annotated Libraries Using Quantitative High-Throughput Screening (AID 1296008). Note: nearly all actives have a fitted effect of over 60% in size. The note with it: Five cell lines viability, CellTiter-Glo ATP luminescence, 48-72 h; max response: hits give low values. Put shortly: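 Cytotoxicity was measured as CellTiter-Glo ATP luminescence, read after 10 min at room temperature. Compound treatment of the cells lasted 48 or 72 hr at 37 degrees Celsius in a qHTS format.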
For `CC12CCC3C(C)(C)C(O)CCC3(C)C1Cc1c(oc(C(=O)O)cc1=O)O2` (centres undefined), the result was inactive.
With `Cc1cc(O)cc(Oc2cc(C)c(C(=O)O)c(O)c2)c1`, the molecule was called inactive.
Next, `C[C@@H]1O[C@@H](O[C@@H]2[C@@H](O)[C@H](O[C@@H]3[C@@H](O)[C@@H](O)[C@H](O[C@H]4[C@H](OC(=O)[C@]56CCC(C)(C)C[C@H]5C5=CCC7[C@@]8(C)C[C@H](O)[C@H](O[C@@H]9O[C@@H](C)[C@H](O)[C@@H](O)[C@H]9O)[C@@](C)(CO)C8CC[C@@]7(C)[C@]5(C)C[C@H]6O)O[C@H](C)[C@H](O)[C@@H]4O)O[C@H]3C)OC[C@H]2O)[C@H](O)[C@H](O)[C@H]1O` (some centres undefined): “inactive”; `CC1CCC2(O1)C(C)(C)CC(O[C@@H]1O[C@H](CO[C@@H]3OC[C@](O)(CO)[C@H]3O)[C@@H](O)[C@H](O)[C@H]1O)CC2(C)O` (some centres undefined): “inactive”.
In the case of `C[C@@]12C[C@]3(O)O[C@H](O1)[C@]1(COC(=O)c4ccccc4)[C@H]3C[C@@]12O[C@@H]1O[C@H](COC(=O)c2ccccc2)[C@@H](O)[C@H](O)[C@H]1O` it was “inactive”; in that of `C=C1CC[C@H]2[C@@H](/C=C(\C)C(=O)[C@@]3(OC(C)=O)C[C@H](C)[C@H](OC(C)=O)[C@@H]3[C@H]1OC(C)=O)C2(C)C`, “inactive”.
Next, `NCc1c[nH]c(=S)n1C1CCc2c(F)cc(F)cc2C1` (centres undefined): “inactive”; `C/C=C/C1=CC2=CC(=O)C(C)(O)C(OC(=O)c3c(C)cc(O)cc3O)C2CO1` (centres undefined): “inactive”.
Regarding `O=C1NC(=Nc2ccccc2F)S/C1=C\c1ccc(C(=O)O)cc1`, the result was inactive.
